Each structure is given as a SMILES string. The source made the active and inactive calls.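 Rule for the calls, unless noted: active = inhibition above the screen-wide mean plus 3 SD, about 51%; inactive = the rest.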

Experiment [1] is described as follows: reduced mouse 2C T cell binding to pMHC/ICAM-1 vesicles – MLPCN validation set, flow cytometry, LFA-1/ICAM-1 modulator project, pilot screen (AID 2523;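 active = response below a set limit, under 55% cells CD8-positive and vesicle-bound, and CD8 cells' 90th-percentile brightness under 279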;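 for vesicle binding response: mean PE anti-B7-1 fluorescence of CD8+ cells relative to row control; 100% = QL9-loaded vesicles with DMSO vehicle in the same plate row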). The conditions noted are these: 2C mouse CD8+ T cells, at 7 µM, stronger effect = lower value; double positive events: measured here: CD8+/vesicle+ event percentage. For orientation: In flow cytometry, cells or beads pass a laser one at a time.

Experiment [2] has as its target Integrin beta-1 (Homo sapiens) + Integrin alpha-4 (Homo sapiens) (UniProt P13612+P05556). The experiment in a line: alpha4beta1 integrin LIBS antibody binding reduction – U937 cells, HUTS-21 mAb, flow cytometry, validation set, VLA-4 allosteric modulator project, pilot screen (AID 2674;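 active = inhibition above 50%, about 3 SD of the validation set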;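 note: antibody binding induced by the VLA-4 ligand LDV present at three times its Kd; 0% = LDV ligand with antibody and no compound and 100% = antibody without LDV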). The conditions noted are these: HUTS-21 LIBS mAb binding, at 6.7 µM, stronger effect = higher value, binding induced by LDV ligand.

A short description of experiment [3]: calorie-restriction mimetic ROS inhibitors, yeast – validation compound set, pilot screen (AID 2706;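 active = superoxide response below 65% of plate, a cut near 3 SD across the whole screen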;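 note: yeast exposed to compound for one week at 30 degrees C before staining; 100% = mean of all compound wells on the same plate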). As to conditions: S. cerevisiae aging, superoxide DHE fluorescence; at 10 µM, stronger effect = lower value.
Experiment [4] addresses Beta-adrenergic receptor kinase 1 (Homo sapiens) (UniProt P25098). In words: GRK2 binders displacing RNA aptamer, biochemical, validation, human GRK2, bead flow cytometry (AID 488806;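 active = aptamer binding inhibition above 30%, about 3 SD of noise from non-fluorescent compounds; inactive = inhibition at or below 30%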). As to conditions: bead-bound GRK2, FAM-aptamer displacement, at 10 µM, stronger effect = higher value.
The target in experiment [5] is Beta-2 adrenergic receptor (Homo sapiens) (UniProt P07550). In words: agonist-induced loss of surface beta2AR – cell-based, FAP fluorogen, flow cytometry, validation set, pilot screen (AID 504459;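 active = percent response above 42, roughly 3 SD of non-fluorescent test compounds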;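 note: agonist-driven loss of surface beta2AR via internalization measured by FAP dye flow cytometry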). The conditions noted are these: Am2.2-beta2AR cells, at 10 µM, stronger effect = higher value.
Experiment [6] deals with AP-2 complex subunit beta (Homo sapiens) (UniProt P63010). In words: beta-arrestin/AP2 interaction blockers – biochemical, validation set, GST-AP2 beads, flow cytometry, pilot screen (AID 504541;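 active = inhibition above 54%, about 3 SD of non-fluorescent compounds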;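 note: AP2 carries R879A mutation and is captured from E. coli lysate; bead-bound FITC arrestin peptide fluorescence measuring arrestin peptide binding to AP2; 0% = DMSO wells and 100% = excess unlabeled arrestin peptide control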). As to conditions: FITC arrestin peptide, at 10 µM, stronger effect = higher value, AP2 beta2 appendage fragment, R879A mutant.
Experiment [7] in a line: cytosolic pH regulators acting via V-ATPase – S. cerevisiae, pHLuorin, HTS validation (AID 504600; in the data active = response above about 15%;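 note: plate controls were DMSO for no effect and reference compound for full effect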). As to conditions: V-ATPase proton transport, at 10 µM, stronger effect = higher value.
Experiment [8] relates to anti-desmoglein-3 scFv antibody binding to human DSG3. In words: blockers of pathogenic pemphigus antibody–desmoglein-3 binding – biochemical, validation compound set, bead-based, flow cytometry, pilot screen (AID 588368;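 active = binding below the plate cutoff, the plate median minus 3 SD, with a reading above zero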;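 note: signal is the median channel fluorescence of bead-bound GFP antibody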). As to conditions: Protein G beads, DSG3-Fc, scFv-GFP binding, at 10 µM, stronger effect = lower value.
Experiment [9] in a line: Nile Red efflux blockade in pump-expressing yeast – validation compound set, multiplex, phenotypic, pilot screen (AID 588506;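 active = efflux inhibition above 0.42, the validation set average plus 4 SD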;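 note: Nile Red retained in cells so higher fluorescence means more efflux inhibition; 0 = negative control wells and 1 = enniatin B 25 µM full block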). As to conditions: S. cerevisiae pump-expressing triplex, Nile Red efflux flow cytometry; at 10 µM; stronger effect = higher value; the pumps come from Candida albicans.
Experiment [10] addresses ATP-binding cassette sub-family B member 6 (Homo sapiens) (UniProt Q9NP58). In words: blockers of ABCB6-driven porphyrin uptake – K562-ABCB6 cells, flow cytometry, validation set, pilot screen (AID 588550).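 Note: 0% = DMSO wells and 100% = benzethonium chloride 70 µM positive control.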 As to conditions: K562-ABCB6 porphyrin accumulation, 1 h, at 10 µM, stronger effect = higher value.
Experiment [11] can be described thus: AML differentiation inducers, ER-HoxA9 marrow cells – cell-based, GFP/MAC1 double positive, flow cytometry, validation set, primary screen (AID 588685;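 active = differentiation response of at least 50%, scaled between solvent and reference control, from cells with both markers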;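 note: compound exposure lasts four days before antibody staining and flow analysis; 0% = DMSO wells and 100% = 5 µM fulvestrant positive control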). As to conditions: stronger effect = higher value, normalized: vehicle 0, fulvestrant 100.

Integrin beta-1 (Homo sapiens) + Integrin alpha-4 (Homo sapiens), sequence (P05556 whole entry, looked up): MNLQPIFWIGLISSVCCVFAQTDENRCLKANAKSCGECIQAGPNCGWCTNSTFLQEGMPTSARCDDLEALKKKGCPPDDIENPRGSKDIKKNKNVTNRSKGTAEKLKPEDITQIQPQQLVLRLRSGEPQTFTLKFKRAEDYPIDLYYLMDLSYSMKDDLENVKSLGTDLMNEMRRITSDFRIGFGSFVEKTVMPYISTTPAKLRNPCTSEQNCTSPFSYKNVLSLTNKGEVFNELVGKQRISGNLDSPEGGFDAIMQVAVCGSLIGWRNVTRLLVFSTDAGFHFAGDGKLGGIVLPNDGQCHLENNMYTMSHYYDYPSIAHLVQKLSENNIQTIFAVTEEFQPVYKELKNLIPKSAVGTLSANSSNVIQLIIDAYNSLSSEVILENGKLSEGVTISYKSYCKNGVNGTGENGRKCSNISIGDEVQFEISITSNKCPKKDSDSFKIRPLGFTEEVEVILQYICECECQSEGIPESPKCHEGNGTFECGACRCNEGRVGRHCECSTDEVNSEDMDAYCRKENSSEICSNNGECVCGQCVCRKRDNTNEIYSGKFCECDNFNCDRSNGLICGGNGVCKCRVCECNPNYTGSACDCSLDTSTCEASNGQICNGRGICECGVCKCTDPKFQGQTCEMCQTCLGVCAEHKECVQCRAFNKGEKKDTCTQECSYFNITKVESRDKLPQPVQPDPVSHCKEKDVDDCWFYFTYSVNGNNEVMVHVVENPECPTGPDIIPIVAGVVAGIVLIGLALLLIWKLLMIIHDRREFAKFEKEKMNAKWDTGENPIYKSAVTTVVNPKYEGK
Integrin beta-1 (Homo sapiens) + Integrin alpha-4 (Homo sapiens), sequence (P13612 whole entry, looked up): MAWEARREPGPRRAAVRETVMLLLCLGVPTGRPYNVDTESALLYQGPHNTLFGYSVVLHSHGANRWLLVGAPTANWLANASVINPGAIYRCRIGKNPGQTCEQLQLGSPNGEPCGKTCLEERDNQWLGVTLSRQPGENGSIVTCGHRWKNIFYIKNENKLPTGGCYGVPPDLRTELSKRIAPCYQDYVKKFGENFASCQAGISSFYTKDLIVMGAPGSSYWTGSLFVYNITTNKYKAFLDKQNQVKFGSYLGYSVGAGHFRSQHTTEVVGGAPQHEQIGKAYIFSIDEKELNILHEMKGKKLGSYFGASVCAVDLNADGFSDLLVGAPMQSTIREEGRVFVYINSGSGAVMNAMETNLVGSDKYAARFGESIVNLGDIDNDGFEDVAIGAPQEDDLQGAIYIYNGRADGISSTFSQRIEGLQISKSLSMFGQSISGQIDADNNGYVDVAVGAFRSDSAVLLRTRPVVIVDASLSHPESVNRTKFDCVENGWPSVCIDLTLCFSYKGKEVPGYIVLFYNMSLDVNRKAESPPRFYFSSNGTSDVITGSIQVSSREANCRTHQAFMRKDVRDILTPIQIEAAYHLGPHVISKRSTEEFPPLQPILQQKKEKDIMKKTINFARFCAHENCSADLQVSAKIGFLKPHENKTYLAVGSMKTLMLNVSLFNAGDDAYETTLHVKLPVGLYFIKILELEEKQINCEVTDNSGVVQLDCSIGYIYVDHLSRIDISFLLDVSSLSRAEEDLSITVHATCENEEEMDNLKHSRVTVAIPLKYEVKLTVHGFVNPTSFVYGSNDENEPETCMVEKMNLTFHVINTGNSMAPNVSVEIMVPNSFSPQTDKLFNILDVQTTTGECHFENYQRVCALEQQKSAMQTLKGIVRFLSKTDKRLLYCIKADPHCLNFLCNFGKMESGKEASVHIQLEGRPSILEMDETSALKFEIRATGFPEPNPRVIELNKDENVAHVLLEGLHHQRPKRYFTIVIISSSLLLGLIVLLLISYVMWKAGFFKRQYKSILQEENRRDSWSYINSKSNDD
Beta-2 adrenergic receptor (Homo sapiens), sequence (P07550 whole entry, looked up): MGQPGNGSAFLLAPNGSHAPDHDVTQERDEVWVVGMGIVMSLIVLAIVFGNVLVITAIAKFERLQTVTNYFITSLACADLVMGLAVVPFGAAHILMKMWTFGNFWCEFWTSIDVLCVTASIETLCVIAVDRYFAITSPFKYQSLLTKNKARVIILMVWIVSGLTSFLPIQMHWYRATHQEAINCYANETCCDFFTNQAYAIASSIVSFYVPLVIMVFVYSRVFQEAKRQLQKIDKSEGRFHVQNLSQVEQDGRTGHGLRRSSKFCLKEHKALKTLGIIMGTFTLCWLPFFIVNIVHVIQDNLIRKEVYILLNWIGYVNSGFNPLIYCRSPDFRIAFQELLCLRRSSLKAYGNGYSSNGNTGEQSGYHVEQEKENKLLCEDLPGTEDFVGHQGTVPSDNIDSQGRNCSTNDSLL
Beta-adrenergic receptor kinase 1 (Homo sapiens), sequence (P25098 whole entry, looked up): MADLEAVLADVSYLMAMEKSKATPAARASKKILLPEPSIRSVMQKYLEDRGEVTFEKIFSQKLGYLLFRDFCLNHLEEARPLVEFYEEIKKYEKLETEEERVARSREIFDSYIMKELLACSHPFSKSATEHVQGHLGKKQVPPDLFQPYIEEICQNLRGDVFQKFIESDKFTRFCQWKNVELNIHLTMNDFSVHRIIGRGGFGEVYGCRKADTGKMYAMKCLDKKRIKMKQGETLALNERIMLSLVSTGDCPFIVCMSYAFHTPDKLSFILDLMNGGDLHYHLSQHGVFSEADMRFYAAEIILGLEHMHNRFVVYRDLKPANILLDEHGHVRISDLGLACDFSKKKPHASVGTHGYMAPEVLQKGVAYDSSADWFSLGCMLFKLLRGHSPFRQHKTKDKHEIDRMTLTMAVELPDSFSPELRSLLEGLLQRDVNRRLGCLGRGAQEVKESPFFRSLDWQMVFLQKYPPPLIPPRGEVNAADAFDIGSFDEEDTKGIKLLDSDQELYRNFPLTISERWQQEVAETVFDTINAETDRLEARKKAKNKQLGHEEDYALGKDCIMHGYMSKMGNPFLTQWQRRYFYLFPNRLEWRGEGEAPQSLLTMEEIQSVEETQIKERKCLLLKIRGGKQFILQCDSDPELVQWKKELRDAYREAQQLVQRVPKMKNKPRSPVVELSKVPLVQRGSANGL
AP-2 complex subunit beta (Homo sapiens), sequence (P63010 whole entry, looked up, the tested form may be a part, one chain of several): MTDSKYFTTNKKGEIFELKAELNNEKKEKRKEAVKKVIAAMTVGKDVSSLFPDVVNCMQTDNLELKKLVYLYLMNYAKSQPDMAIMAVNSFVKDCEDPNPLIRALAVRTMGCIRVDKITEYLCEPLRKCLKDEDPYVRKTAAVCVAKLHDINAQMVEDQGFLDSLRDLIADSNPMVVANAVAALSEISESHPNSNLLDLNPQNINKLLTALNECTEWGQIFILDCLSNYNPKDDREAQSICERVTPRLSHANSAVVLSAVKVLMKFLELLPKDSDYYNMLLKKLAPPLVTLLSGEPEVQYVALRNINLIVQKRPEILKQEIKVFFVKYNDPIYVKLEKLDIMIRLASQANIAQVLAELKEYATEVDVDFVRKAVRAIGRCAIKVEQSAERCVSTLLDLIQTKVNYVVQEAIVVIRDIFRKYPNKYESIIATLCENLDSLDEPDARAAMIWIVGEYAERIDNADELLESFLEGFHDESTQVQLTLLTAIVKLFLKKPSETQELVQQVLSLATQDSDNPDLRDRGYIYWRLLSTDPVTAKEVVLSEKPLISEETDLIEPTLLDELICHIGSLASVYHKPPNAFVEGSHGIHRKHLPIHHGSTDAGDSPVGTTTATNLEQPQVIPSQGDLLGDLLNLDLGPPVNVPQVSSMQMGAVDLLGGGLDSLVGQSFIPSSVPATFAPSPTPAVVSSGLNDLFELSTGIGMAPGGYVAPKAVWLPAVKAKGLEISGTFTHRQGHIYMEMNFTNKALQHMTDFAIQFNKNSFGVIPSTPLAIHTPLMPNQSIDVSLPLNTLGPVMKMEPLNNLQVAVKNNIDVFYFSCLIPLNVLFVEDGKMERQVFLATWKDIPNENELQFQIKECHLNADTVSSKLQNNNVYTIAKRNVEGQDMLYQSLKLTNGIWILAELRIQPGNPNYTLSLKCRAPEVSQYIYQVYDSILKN
ATP-binding cassette sub-family B member 6 (Homo sapiens), sequence (Q9NP58 whole entry, looked up): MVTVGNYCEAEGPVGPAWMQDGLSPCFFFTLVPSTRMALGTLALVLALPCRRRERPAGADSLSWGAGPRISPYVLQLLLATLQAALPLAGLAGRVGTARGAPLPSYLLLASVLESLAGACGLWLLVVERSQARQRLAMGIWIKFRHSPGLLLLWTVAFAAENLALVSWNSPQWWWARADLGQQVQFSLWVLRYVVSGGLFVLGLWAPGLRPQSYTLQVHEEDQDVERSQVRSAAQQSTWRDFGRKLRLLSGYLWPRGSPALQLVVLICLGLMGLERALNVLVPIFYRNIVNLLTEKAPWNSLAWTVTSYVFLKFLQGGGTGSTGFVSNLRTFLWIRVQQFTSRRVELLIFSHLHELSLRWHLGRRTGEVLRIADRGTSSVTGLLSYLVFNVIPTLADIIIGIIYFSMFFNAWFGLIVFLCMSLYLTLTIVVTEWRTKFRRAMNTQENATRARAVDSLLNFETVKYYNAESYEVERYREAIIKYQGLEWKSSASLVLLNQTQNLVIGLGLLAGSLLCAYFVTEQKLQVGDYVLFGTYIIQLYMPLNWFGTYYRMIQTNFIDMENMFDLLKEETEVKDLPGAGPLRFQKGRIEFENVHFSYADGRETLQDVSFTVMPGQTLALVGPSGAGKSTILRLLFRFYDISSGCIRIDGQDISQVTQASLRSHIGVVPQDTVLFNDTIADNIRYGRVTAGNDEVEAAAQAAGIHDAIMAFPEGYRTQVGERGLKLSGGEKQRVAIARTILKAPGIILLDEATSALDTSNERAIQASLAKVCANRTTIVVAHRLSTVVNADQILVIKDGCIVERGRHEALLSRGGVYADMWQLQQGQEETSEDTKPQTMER

As a reminder, the inhibition is the drop in the measured response relative to a control, in per cent. On to `Cc1oc2c(C)c3oc(=O)c4c(c3cc2c1C)CCCC4`, for which the double positive events in [1] worked out at 54.6%. In experiment [1], the vesicle binding response was 32.8% (active). Moreover, the inhibition is -22.2% (inactive) in [2], -2.86% (inactive) in experiment [6] and 2% (inactive) in experiment [10]. The superoxide response (% of plate) in [3] is 114% (inactive). The aptamer binding inhibition in experiment [4] is 3% (inactive). The response in experiment [5] is -4.45% (inactive); in experiment [7] it was 0.57% (inactive). Further, the binding (% of control) in experiment [8] was 89.1% (inactive). Also, in experiment [9], the efflux inhibition (fraction of control) is -0.2 (inactive). Further, in experiment [11], the differentiation response was 2.2% (inactive).
`COc1ccccc1C(CC(=O)Nc1ccccc1C)c1ccc(OC(C)C)cc1` (centres undefined) displayed a double positive events in [1] of 63.5%. For the same compound, the vesicle binding response in experiment [1] is 263% (inactive). In addition, the values for the inhibition in experiment [2], in [6] and in experiment [10] were 9.95% (inactive), -4.43% (inactive) and 0% (inactive), respectively. Also, in experiment [3], the superoxide response (% of plate) was 92.7% (inactive). In addition, the aptamer binding inhibition in experiment [4] was 4% (inactive). Besides, the response in experiment [5] was -15% (inactive); in [7], -5.65% (inactive). The binding (% of control) in [8] was 105% (inactive). Further, in experiment [9], the efflux inhibition (fraction of control) was 0.54 (active). The differentiation response in [11] is -1.05% (inactive).
`COc1ccc(NC(=S)NCCc2c[nH]c3ccccc23)cc1` came in with a double positive events in experiment [1] of 69.3%. The vesicle binding response in experiment [1] is 445% (inactive). In addition, the inhibition in [2] is -1.97% (inactive); in [6], -10.2% (inactive); in experiment [10] it was 8% (inactive). The superoxide response (% of plate) in experiment [3] is 111% (inactive). Also, in [4], the aptamer binding inhibition is 1% (inactive). For the same compound, the response in experiment [5] is -13.3% (inactive); in experiment [7], -1.54% (inactive). In addition, in [8], the binding (% of control) was 108% (inactive). The efflux inhibition (fraction of control) in experiment [9] was 0 (inactive). Besides, the differentiation response in experiment [11] was -6.96% (inactive).
In experiment [1], `CC(=O)NCCCC(=O)NC(CCC(=O)OCc1ccccc1)C(=O)OCc1ccccc1` (centres undefined) displayed a double positive events of 72.6%. In [1], the vesicle binding response was 425% (inactive). The inhibition in experiment [2] is 5.03% (inactive); in experiment [6], -8.67% (inactive); in experiment [10], 2% (inactive). In experiment [3], the superoxide response (% of plate) is 86.7% (inactive). Also, the aptamer binding inhibition in experiment [4] was 1% (inactive). The response in experiment [5] was 6.65% (inactive); in experiment [7], -0.06% (inactive). In experiment [8], the binding (% of control) is 96.8% (inactive). Besides, in [9], the efflux inhibition (fraction of control) is 0.4 (inactive). For the same compound, the differentiation response in experiment [11] was 34.4% (inactive).
As for `CCCCC[C@H](O)/C=C/[C@@H]1[C@@H](C/C=C\CCCC(=O)O)[C@@H](O)C[C@H]1O`, the double positive events in [1] worked out at 60.4%. Further, the vesicle binding response in [1] was 106% (inactive). Further, the inhibition in experiment [2] is -49.3% (inactive); in experiment [6], -12.4% (inactive); in [10], 1% (inactive). For the same compound, the superoxide response (% of plate) in experiment [3] is 96.5% (inactive). Besides, the aptamer binding inhibition in experiment [4] is 1% (inactive). In addition, the values for the response in experiment [5] and in experiment [7] were -3.9% (inactive) and -1.19% (inactive), respectively. Further, the binding (% of control) in experiment [8] is 98.8% (inactive). For the same compound, the efflux inhibition (fraction of control) in [9] is 0.045 (inactive). The differentiation response in [11] was -11.9% (inactive).
In experiment [1], `O=c1ccc2ccccc2o1` yielded a double positive events of 62.3%. Besides, in experiment [1], the vesicle binding response was 162% (inactive). Also, the inhibition in experiment [2] was -3.77% (inactive); in [6] it was 1.88% (inactive); in [10] it was -8% (inactive). In addition, the superoxide response (% of plate) in experiment [3] is 95.1% (inactive). Further, the aptamer binding inhibition in [4] is -7% (inactive). The response in experiment [5] is 0.92% (inactive); in experiment [7], -9% (inactive). In experiment [8], the binding (% of control) was 103% (inactive). The efflux inhibition (fraction of control) in experiment [9] is -0.02 (inactive). Further, in experiment [11], the differentiation response is 2.74% (inactive).
`COC1CCCCC1Nc1ccc(C)c(C)c1` (centres undefined): the double positive events in experiment [1] came out at 59.5%. Also, the vesicle binding response in experiment [1] is 262% (inactive). Moreover, the inhibition in [2] was -1.79% (inactive); in [6], -5.05% (inactive); in experiment [10], 5% (inactive). Further, the superoxide response (% of plate) in experiment [3] was 100% (inactive). Also, the aptamer binding inhibition in experiment [4] was 5% (inactive). Besides, the response in [5] is 6.1% (inactive); in [7], 0.08% (inactive). The binding (% of control) in [8] was 94.7% (inactive). In experiment [9], the efflux inhibition (fraction of control) is 0.05 (inactive). Moreover, the differentiation response in experiment [11] is -12% (inactive).
